Experimental data: PubChem BioAssay (Tox21)
Records with an inconclusive call do not appear. Unmarked numbers belong to inactive results. The call rests on the fitted dose curve.

Assay: p53 small molecule agonists, cell-based qHTS assay with rat liver microsomes: qHTS cell viability counter screen (AID 1963580); further: nearly all actives have a fitted effect of over 45% in size
Conditions: p53RE-bla HCT-116 + rat microsomes, ATP viability, 16 h; series mostly up to 66 µM; activity change, negative = cytotoxicity: at the top concentration
From the text: National Center for Advancing Translational Sciences [NCATS]
Division of Preclinical Innovation [DPI]
U.S. Environmental Protection Agency [EPA]
National Institutes of Environmental Health Sciences [NIEHS]
National Toxicology Program [NTP]
U.S. Food and Drug Administration [FDA]
p53, a tumor suppressor protein, is activated following cellular insult, including DNA damage and other cellular stresses. The activation of p53 regulates cell fate by inducing DNA repair, cell cycle arrest, apoptosis, or cellular senescence. The activation of p53, therefore, is a good indicator of DNA damage and other cellular stresses. The CellSensor p53RE-bla HCT-116 cell line contains a stably integrated beta-lactamase reporter gene under control of the p53 response elements. The activation of the reporter gene under culture conditions can be detected by fluorescence intensity. This cell line was used to screen the Tox21 10K compound library in the condition of presence of rat liver microsomes and to identify agonists that activate the p53 signaling pathway after in vitro metabolic activation (Ooka et al., Archive of Toxicology 96:1975-1987, 2022). The cytotoxicity of the Tox21 compound library against the p53 RE-bla HCT-116 cell line was tested in parallel by measuring the intra cellular ATP content in the same wells.
Tox21 Assay Protocol Summary:
The p53RE-bla cells were dispensed at 4,000cells/3ul/well in 1536-well black-clear bottom plates. After the assay plates were incubated at 37 C, 5% CO2 incubator for 5 hours, 23 nL of compounds dissolved in DMSO, positive controls or DMSO only was transferred to the assay plate. Following compound addition, 3 uL of rat liver microsomes (Molecular Toxicology, Boone, NC) at final concentration of 0.5 mg/mL and 1uL of B-Nicotinamide adenine dinucleotide 2'-phosphate (NADPH) at final concentration of 0.5 mg/mL were transferred to the assay plate. The plates were incubated at 37 C for 16 hours. 1 uL of LiveBLAzer detection mixture was added to each well and the plates were incubated at room temperature in the dark for 2 h. Fluorescence intensity at 460 and 530 nm emission and 405 nm excitation were measured by an Envision plate reader. For cell viability readout that measures cytotoxicity, 4 ul/well of CellTiter-Glo reagent was added into the assay plates using a Flying Reagent Dispenser. After 30 min incubation at room temperature, the luminescence intensity in the plates was measured using a ViewLux plate reader.
On the % scale 0 is the no-effect control and ±100 the full control effect.

Compared with CC(=O)c1ccc2c(c1)N(CCCN1CCC(CCO)CC1)c1ccccc1S2, OC(CN1CCC(Cc2ccc(F)cc2)CC1)c1ccc(Cl)cc1 (stereo not given) is lower in “activity change, negative = cytotoxicity” value: 1.22% [at 30.3 µM] for the first, -12.6% [at 30.3 µM] for the second.

First: CO[C@@]1(NC(=O)Cc2cccs2)C(=O)N2C(C(=O)O)=C(COC(N)=O)CS[C@@H]21
Second: CC(=O)OCC(=O)NCCCOc1cccc(CN2CCCCC2)c1
The “activity change, negative = cytotoxicity” value of the first is lower: -4.57% [at 30.3 µM] for the first, 1.99% [at 30.3 µM] for the second.

First: CC(C)COCC(CN(Cc1ccccc1)c1ccccc1)N1CCCC1 (stereo not given)
Second: OC(CCN1CCCCC1)(c1ccccc1)C1CC2C=CC1C2 (stereo not given)
The “activity change, negative = cytotoxicity” value of the first is lower: -12.1% [at 30.3 µM] for the first, 8.49% [at 30.3 µM] for the second.

First: O=C(OCC(O)CO)c1ccccc1Nc1ccnc2cc(Cl)ccc12 (stereo not given)
Second: Clc1ccc(Nc2nnc(Cc3ccncc3)c3ccccc23)cc1
The “activity change, negative = cytotoxicity” value of the first is lower: -11.5% [at 30.3 µM] for the first, -1.67% [at 30.3 µM] for the second.

Compared with COc1ccc(-c2cc(=S)ss2)cc1, Cc1c(Nc2ncccc2C(=O)O)cccc1C(F)(F)F is lower in “activity change, negative = cytotoxicity” value: 1.41% [at 30.3 µM] for the first, -2.99% [at 30.3 µM] for the second.

Going from CC1=C(C/C=C(\C)CCC[C@H](C)CCC[C@H](C)CCCC(C)C)C(=O)c2ccccc2C1=O to CC(=O)OCC(=O)[C@@]12OC(C)(C)O[C@@H]1C[C@H]1[C@@H]3C[C@H](F)C4=CC(=O)C=C[C@]4(C)[C@@]3(F)[C@@H](O)C[C@@]12C, the “activity change, negative = cytotoxicity” value falls from 3.8% [at 30.3 µM] to 3.1% [at 30.3 µM].

First: CCCC(=O)OC/C=C(\C)CCC=C(C)C
Second: CCCCOC(=O)CC#N
The “activity change, negative = cytotoxicity” value of the first is higher: 0.272% for the first, -13.5% for the second.

First: CCN1CCOCC1
Second: C1CCC2=NCCCN2CC1
The “activity change, negative = cytotoxicity” value of the first is lower: 0.317% for the first, 6.84% for the second.

First: CC(C)(C)c1ccc(N)cc1
Second: CC(C)(O)c1ccc(C(C)(C)O)cc1
The “activity change, negative = cytotoxicity” value of the first is higher: -0.949% for the first, -4.02% for the second.

Compared with Oc1ccc(Cl)cc1C1CCCC1, COc1ccc(OC)c(Cl)c1 is higher in “activity change, negative = cytotoxicity” value: -27.5% for the first, -0.068% for the second.

Going from CN(C)C(C)(C)CO to CC(C)CC(C)(C)C, the “activity change, negative = cytotoxicity” value falls from 29.6% to -10.3%.

Going from NNc1nc(-c2ccc(N)cc2)cs1 to O=C(O)COc1ccc2ccccc2c1, the “activity change, negative = cytotoxicity” value falls from 0.423% to -0.0601%.

Compared with Clc1nc2ccccc2nc1Cl, O=S(=O)(Oc1ccc(Cl)cc1)c1ccccc1 is lower in “activity change, negative = cytotoxicity” value: 10.3% for the first, -0.0489% for the second.

Going from O=C1CCC(=O)N1Cl to CC(=O)CCC1=C(C)CCCC1(C)C, the “activity change, negative = cytotoxicity” value rises from -7.04% to 0.607%.

Compared with O=C1CCCCCCCCCCCCCCO1, O=C1c2ccccc2C(=O)c2c(O)ccc(O)c21 is higher in “activity change, negative = cytotoxicity” value: 3.04% for the first, 3.05% for the second.

Compared with CNC(=S)NC, CCCOCC(C)OCC(C)O (stereo not given) is higher in “activity change, negative = cytotoxicity” value: -31.1% for the first, -2.85% for the second.

First: CC(C)CCOC(=O)/C=C/c1ccccc1
Second: O=C(O)c1ccccc1C(=O)OCc1ccccc1
The “activity change, negative = cytotoxicity” value of the first is lower: 3.44% for the first, 7.74% for the second.

Going from Cc1cc(Cl)c(C)cc1Cl to CC/C=C\C/C=C\C/C=C\CCCCCCCC(=O)OCC, the “activity change, negative = cytotoxicity” value falls from -1.98% to -4.37%.

Compared with CCCCOCCOCCOCCOCCO, CCCCCCCCCCCCCC(=O)OC is lower in “activity change, negative = cytotoxicity” value: -15.3% for the first, -16% for the second.

In the case of COC(C)(C)OC, the “activity change, negative = cytotoxicity” value is reported as 1.54%.

Molecule Cn1ccc2cc3c(cc21)CCN3C(=O)Nc1cccnc1 has an activity change, negative = cytotoxicity of -3.54% [at 13.5 µM].
